Here are results for 32 compounds from PubChem BioAssay (EPA / NIEHS).

Molecules are shown by their SMILES. Inconclusive results are not listed. Some compounds were tested as several samples or in several runs, with calls that do not always agree. Active and inactive are the calls of the source. The calls were made as follows, unless noted: active = hit-call score of the fitted dose curve at least 0.9, where 1 is the maximum; inconclusive = response in the unintended direction; inactive = score below 0.9.

Experiment [1] in a line: TOX21_p53_BLA_p2_viability: Viability Assessment in the Tox21 HCT-116 p53 Agonism Beta-lactamase Assay, Phase 2 (AID 2283591).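 Also: compound exposure lasted 16 h at 37 °C; actives lower the ATP signal meaning cytotoxicity.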 The method in brief: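 HCT-116 p53-bla cells (4000/well) rested 5 h at 37C, then received compounds in DMSO (217-fold dilution) for 16 h at 37C, 5% CO2. After the CCF4 read, CellTiter-Glo was added; ATP luminescence was read after 30 min at room temperature.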

Experiment [2] has as its target Cellular tumor antigen p53 (Homo sapiens) (UniProt P04637). Briefly: TOX21_p53_BLA_p2_ratio: Tox21 HCT-116 p53 Agonism Beta-lactamase Assay, Ratio, Phase 2 (AID 2283592). An outline of the steps: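 Human colon HCT116 cells with an inducible p53 beta-lactamase reporter are exposed to test chemicals for 16 h at 37C. Reporter induction is read as the 460/530 nm emission ratio after CCF4-AM loading, normalized to DMSO.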

Experiment [3] in a line: TOX21_p53_BLA_p4_viability: Viability Assessment in the Tox21 HCT-116 p53 Agonism Beta-lactamase Assay, Phase 4 (AID 2283597).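 Also: hits lower the luminescence signal meaning cytotoxicity.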 The method in brief:
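Luminescent ATP readout (CellTiter-Glo, 30 min, room temperature) in the same wells as the p53 bla ratio. HCT116 cells were treated for 16 h at 37C with DMSO-dissolved compounds.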

The target in experiment [4] is Cellular tumor antigen p53 (Homo sapiens) (UniProt P04637). Put plainly: TOX21_p53_BLA_p5_ratio: Tox21 HCT-116 p53 Agonism Beta-lactamase Assay, Ratio, Phase 5 (AID 2283599). An outline of the steps: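 HCT-116 cells carrying a p53-inducible beta-lactamase reporter were seeded at 4000 cells/well and dosed after 5 h with compound in DMSO (217-fold dilution). After 16 h at 37C, CCF4-AM substrate was added for 2 h, and the 460/530 nm emission ratio was scored as gain-of-signal versus DMSO.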

Experiment [5] can be described thus: TOX21_p53_BLA_p5_viability: Viability Assessment in the Tox21 HCT-116 p53 Agonism Beta-lactamase Assay, Phase 5 (AID 2283600). An outline of the steps:
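Seeded cells (4000/well) settle 5 h before compound addition. Plates then incubate 16 h at 37C, receive FRET substrate for 2 h, and finally CellTiter-Glo, with luminescence measured after a 30 min room-temperature incubation.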

The target of experiment [6] is Cellular tumor antigen p53 (Homo sapiens) (UniProt P04637). Briefly: TOX21_p53_BLA_p4_ratio: Tox21 HCT-116 p53 Agonism Beta-lactamase Assay, Ratio, Phase 4 (AID 2283601). The method in brief: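 HCT116 cells carrying an inducible beta-lactamase reporter were plated at 4000 cells/well, rested 5 h, then exposed to compounds in DMSO (217-fold dilution) for 16 h at 37C. CCF4-AM substrate was loaded 2 h at room temperature; 460/530 nm emission ratio scored gain-of-signal versus DMSO.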

A short description of experiment [7]: CCTE_Harrill_HTTr_Viability_MCF7: CCTE's 6-hour Cell Viability Assessment for the High-Throughput Transcriptomics (HTTr) Platform, in MCF-7 cells cultured in DMEM + 10% fetal bovine serum, Harrill Lab (AID 2284010; active = hit-call score of the fitted dose curve at least 0.9, where 1 is the maximum; inactive = score below 0.9). An outline of the steps: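 MCF-7 cells in DMEM + 10% FBS, 384-well, exposed 6 h to an eight-point dilution series. Membrane integrity scored by high-content imaging of propidium iodide exclusion; bidirectional fit versus DMSO.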

The nature of experiment [8]: TOX21_p53_BLA_p3_viability: Viability Assessment in the Tox21 HCT-116 p53 Agonism Beta-lactamase Assay, Phase 3 (AID 2283593).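 Also: cells exposed to compound for 16 h before reading.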 An outline of the steps:
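HCT-116 cells (4000/well) rested 5 h at 37C, then got DMSO compounds by pin tool (217-fold dilution) for 16 h at 37C, 5% CO2. After the bla read, CellTiter-Glo was added and luminescence read at 30 min, room temperature.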

Experiment [9] addresses Cellular tumor antigen p53 (Homo sapiens) (UniProt P04637). Briefly: TOX21_p53_BLA_p3_ratio: Tox21 HCT-116 p53 Agonism Beta-lactamase Assay, Ratio, Phase 3 (AID 2283596). The method in brief: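 HCT116 p53-bla cells (4000/well) given compound in DMSO (217-fold dilution) after 5 h, incubated 16 h at 37C. CCF4-AM substrate 2 h at room temperature; 460/530 nm emission ratio, gain fitted against DMSO.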

A short description of experiment [10]: ACEA_ER_AUC_viability: ACEA Biosciences xCELLigence Real-Time Cell Analysis on Estrogen Receptor Agonism for Viability (AID 2283782).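 Also: continuous compound exposure with impedance area under curve over 80 h; hit means loss of impedance signal meaning reduced cell growth or viability.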 An outline of the steps:
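T-47D human breast cells in phenol red-free RPMI1640 with 10% charcoal-stripped FBS were dosed with an 8-point 1:4 dilution series from 100 uM top final concentration, in duplicate. Impedance-based growth was followed for 80 h; AUC analysed versus DMSO.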

The nature of experiment [11]: CCTE_Harrill_HTTr_Apoptosis_MCF7: CCTE's 6-hour Apoptosis Assessment for the High-Throughput Transcriptomics (HTTr) Platform, in MCF-7 cells cultured in DMEM + 10% fetal bovine serum, Harrill Lab (AID 2284011; active = hit-call score of the fitted dose curve at least 0.9, where 1 is the maximum; inactive = score below 0.9). An outline of the steps:
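Apoptosis in MCF-7 cells grown in DMEM with 10% fetal bovine serum was scored after a six hour exposure by high content imaging of caspase-3/7 activation (CellEvent Caspase 3/7 Green), with DMSO serving as negative control and baseline.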

Experiment [12] can be described thus: CCTE_Harrill_HTTr_CellCount_MCF7: CCTE's Cell Proliferation Assessment for the High-Throughput Transcriptomics (HTTr) Platform, Harrill Lab (AID 2284012).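 Also: cells exposed to compound for six hours; intended direction is loss of nuclei count meaning fewer cells.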 The method in brief: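 MCF7 cells exposed 6 hours to an eight-point dilution series; Hoechst-stained nuclei counted by high-content imaging. Bidirectional curve fitting against DMSO baseline.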

Cellular tumor antigen p53 (Homo sapiens), sequence (P04637 whole entry, looked up): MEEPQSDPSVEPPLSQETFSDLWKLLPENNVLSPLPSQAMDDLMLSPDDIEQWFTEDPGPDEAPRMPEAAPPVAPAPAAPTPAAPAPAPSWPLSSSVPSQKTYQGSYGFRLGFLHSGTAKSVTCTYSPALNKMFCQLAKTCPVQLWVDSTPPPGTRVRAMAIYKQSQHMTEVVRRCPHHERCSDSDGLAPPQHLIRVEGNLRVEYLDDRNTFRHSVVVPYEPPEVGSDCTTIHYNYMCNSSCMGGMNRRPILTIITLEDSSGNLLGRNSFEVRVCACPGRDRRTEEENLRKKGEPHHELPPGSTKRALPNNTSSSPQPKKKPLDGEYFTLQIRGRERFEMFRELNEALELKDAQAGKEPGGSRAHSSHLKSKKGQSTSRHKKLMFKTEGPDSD

As to `CCCCC/C=C\C/C=C\C/C=C\C/C=C\CCCC(=O)NCC(=O)O`, the compound was classed as inactive in experiment [1], in [2], in experiment [3], in experiment [4], in experiment [5] and in experiment [6].
Take `Clc1ccc(C2(Cn3cncn3)OCCO2)c(Cl)c1`: the call in experiment [1], in experiment [2], in experiment [4] and in [5] was inactive.
With `OCCSSCCO`, the compound was called inactive in experiment [1], in experiment [2], in experiment [4], in [6] and in experiment [7].
In the case of `CNC(=O)NC(O)C(Cl)(Cl)Cl` (stereo not given), the outcome in experiment [1], in experiment [2], in [3], in experiment [5] and in [6] was inactive.
Take `CCCC(=O)Cl`: the compound was classed as inactive in [1], in experiment [2], in experiment [3] and in [5].
`FC(F)(F)c1cccc(C2=CCN(CCc3ccc4ccccc4c3)CC2)c1`: the compound was classed as inactive in [1], in experiment [8], in experiment [9] and in [3].
In the case of `CC(Cl)(Cl)[N+](=O)[O-]`, the call in [1], in [2], in experiment [3], in experiment [4] and in [6] was inactive.
Turning to `COC1CC(=C(c2cccs2)c2cccs2)C[N+](C)(C)C1` (stereo not given), the compound was classed as inactive in experiment [1], in experiment [2], in experiment [4] and in experiment [5].
For orientation: AC50 means the concentration giving half of the maximal activity seen. Turning to `O=C(O)c1ccccc1C(=O)Nc1cccc2ccccc12`, the call in [1], in [2], in [3], in [4], in experiment [5] and in experiment [11] was inactive. The outcome in [12] was inactive. For the same compound, the values for the AC50 in experiment [6], in experiment [10] and in experiment [7] were 70.1 µM (active), 85.4 µM (active) and 53.8 µM (active), respectively.
On to `O=C1CCCCC1Cl` (stereo not given), for which the compound was classed as inactive in [1], in [8], in experiment [9] and in experiment [3].
With `CCC(C(N)=O)N1CCCC1=O` (stereo not given), the result in experiment [1], in [2], in experiment [4], in experiment [5] and in experiment [6] was inactive.
Consider `CCCCNCC(O)c1ccc(O)cc1` (stereo not given), for which the result in [1], in [2], in experiment [4], in experiment [5] and in [6] was inactive.
As for `NCCCNCCCN`, the compound was classed as inactive in experiment [1], in experiment [2], in experiment [3], in experiment [4], in experiment [5] and in experiment [6].
For the compound `CC(Cl)(Cl)Cl`, the compound was called inactive in experiment [1] and in experiment [8].
In the case of `C=CCC1([C@@H](C)CCC)C(=O)NC(=O)NC1=O`, the call in [1], in experiment [2], in experiment [3] and in experiment [5] was inactive.
On to `CC(=O)C(C)(C)C`, for which the call in experiment [1], in experiment [2], in experiment [4], in experiment [5] and in experiment [6] was inactive.
As to `O=c1oc2ccccc2c(O)c1C1CCCc2ccccc21` (stereo not given), the call in experiment [1], in [2], in experiment [4] and in [5] was inactive.
With `O=[N+]([O-])CCO`, the result in experiment [1], in experiment [2], in experiment [3], in experiment [5] and in experiment [6] was inactive.
Consider `CN(C)CCc1c[nH]c2cccc(OP(=O)(O)O)c12`, for which the compound was called inactive in experiment [1], in [2], in [4] and in experiment [5].
Take `CCOC(=O)N(C)C(=O)CSP(=S)(OCC)OCC`: the compound was classed as inactive in [1], in experiment [2], in experiment [4], in [5] and in [6].
In the case of `COc1cc(CCN)cc(OC)c1OC`, the outcome in experiment [1], in [2], in [3], in experiment [4] and in [5] was inactive.
In the case of `O=C1C[C@@H]2OCC=C3CN4CC[C@]56c7ccccc7N1[C@H]5[C@H]2[C@H]3C[C@H]46` (tested in a mixture with another compound), the compound was classed as inactive in experiment [1], in [8], in [9], in experiment [3], in experiment [4] and in [5]. The result in [6] was inactive. Besides, the AC50 in [8] was 41.2 µM (active); in experiment [9], 36.6 µM (active).
As to `CCCCCCCCCCCOC(=O)c1ccccc1C(=O)OCCCCCCCCCCC`, the compound was called inactive in [1], in [2], in experiment [3] and in [5].
On to `OC(O)C(Cl)(Cl)Cl`, for which the outcome in [1], in experiment [8], in [9], in experiment [3], in experiment [4] and in experiment [5] was inactive. In addition, the outcome in experiment [6] was inactive.
Regarding `CNC(C)Cc1ccccc1OC` (stereo not given), the call in experiment [1], in experiment [8], in experiment [9], in experiment [3] and in experiment [5] was inactive.
`Nc1ccccc1C(=O)O`: the compound was called inactive in experiment [1], in [8], in experiment [9], in experiment [4], in experiment [5] and in experiment [6].
Take `COc1ccc2c(c1OC)C(=O)O[C@@H]2[C@H]1c2cc3c(cc2CCN1C)OCO3`: the compound was called inactive in experiment [1], in [8], in [9], in experiment [4], in experiment [5] and in experiment [6].
Turning to `CC(C)[C@@]1(NC(=O)[C@@H]2C[C@@H]3c4cccc5[nH]cc(c45)C[C@H]3N(C)C2)O[C@@]2(O)[C@@H]3CCCN3C(=O)[C@H](Cc3ccccc3)N2C1=O`, the compound was called inactive in experiment [1], in experiment [8], in [9], in experiment [3], in [4] and in [5]. The result in experiment [6] was inactive. In addition, in experiment [3], the AC50 was 33.9 µM (active).
For the compound `C=CC(C)=O`, the compound was classed as inactive in [1], in [8], in experiment [9], in experiment [3], in [5] and in experiment [6].
As to `CSCCCN=C=S`, the compound was called inactive in experiment [1], in experiment [8], in experiment [4] and in experiment [5]. Besides, the AC50 in experiment [9] is 20.9 µM (active).
With `C[C@@H]1O[C@@H](O[C@@H]2C=C3CC[C@@H]4[C@H](CC[C@]5(C)[C@@H](c6ccc(=O)oc6)CC[C@]45O)[C@@]3(C)CC2)[C@H](O)[C@H](O)[C@H]1O`, the values for the AC50 in experiment [1], in experiment [8] and in [3] were 0.00927 µM (active), 0.0134 µM (active) and 0.0123 µM (active), respectively. In addition, the outcome in [9], in [4] and in experiment [6] was inactive.
As to `O=[N+]([O-])c1ccc([As](=O)(O)O)cc1`, the compound was classed as inactive in experiment [1], in [8], in [9], in experiment [3], in experiment [4] and in experiment [5]. In addition, the result in experiment [6] was inactive.
